Experimental data published in PubChem BioAssay (NCATS).
Results filed as inconclusive are left out. Unmarked numbers belong to inactive results. Calls come from the whole dose curve; as a rule, active = well fitted cell-killing curve with a large enough effect; inconclusive = small, poorly fitted or top-dose-only effect, or effect the other way; inactive = flat fitted curve, though single readings scatter. Where a SMILES comes first, the peptide text is derived from it. [ ]: non-standard residue; d: D form. pGlu = O=C1CC[C@@H](C(=O)O)N1

test system: SKOV3; test: Primary qHTS to identify gynecologic anti-cancer compounds using libraries of approved drugs and bioactive compounds (AID 1345084); conditions: Gynecologic cancer cell panel viability, ATPlite luminescence, 48 h; series mostly up to 57.5 µM; activity change, negative = cytotoxicity: at the top concentration; note: nearly all actives have a fitted effect of over 55% in size
Method in brief: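 Cells, 1,000 per well, plated 16 h, then exposed 48 h at 37 C to compounds. Viability by ATPlite luminescence after 15 min at room temperature.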
% is set by controls: 0 for no effect and ±100 for the full control effect.

Row | SMILES | activity change, negative = cytotoxicity
1 | CN1CC(=O)N2[C@H](c3ccc4c(c3)OCO4)c3[nH]c4ccccc4c3C[C@@H]2C1=O | 15.8%
2 | COc1ccc2cc(C=O)ccc2c1 | 3.58%
3 | COC(=O)C1=CO[C@@H](O)[C@@H]2C(CO)=CC[C@H]12 | 0%
4 | CCOC(=O)CN1CCCC1=O | 12.9%
5 | NCC[C@H](O)C(=O)N[C@@H]1C[C@H](N)[C@@H](O[C@H]2O[C@H](CN)[C@@H](O)[C@H](O)[C@@H]2O)[C@H](O)[C@@H]1O[C@H]1O[C@H](CO)[C@@H](O)[C@H](N)[C@@H]1O | 13.9% [at 0.462 µM]
6 | Cc1nc(N)nc(N)c1-c1ccc(Cl)c(Cl)c1 | 4.42%
7 | CC1(C)O[C@@H]2C[C@H]3[C@@H]4C[C@H](F)C5=CC(=O)C=C[C@]5(C)[C@@]4(F)[C@@H](O)C[C@]3(C)[C@]2(C(=O)CO)O1 | -1.9%
8 | Cc1[nH]cnc1-c1ccc(Cl)cc1 | 25.2%
9 | OC1(c2ccccc2)CCNCC1 | 6.66%
10 | CC(=O)N[C@@H](CO)C(=O)N[C@@H](CC(=O)O)C(=O)N[C@@H](CCCCN)C(=O)N1CCC[C@H]1C(=O)O (Ac-SDKP-OH) | 6.75%
11 | CCOC(=O)c1cc(=O)c2c(OCC(COc3cccc4oc(C(=O)OCC)cc(=O)c34)OC(=O)[C@@H](N)CCCCN)cccc2o1 | 13.3%
12 | C/C(=C(/OCCOc1ccc(Cl)cc1)c1ccc(Cl)cc1Cl)n1ccnc1 | 9.42%
13 | O=C(c1cc(O)c(O)c(O)c1)c1ccc(O)c(O)c1O | -1.83%
14 | CCOC(=O)Oc1ccc(CCNC(=O)[C@H](CCSC)NC(C)=O)cc1OC(=O)OCC | -2.32%
15 | CCOCCn1c(C2CCN(CCc3ccc(C(C)(C)C(=O)O)cc3)CC2)nc2ccccc21 | 16.9%
16 | Cc1ccc(CCn2c3c(c4cc(Cl)ccc42)CN(C)CC3)cn1 | 13.7%
17 | O=C1NC(c2ccccc2)(c2ccccc2)C(=O)N1COP(=O)(O)O | -2.94%
18 | CCCC(=O)O[C@]1(C(=O)CC)CC[C@H]2[C@@H]3CCC4=CC(=O)CC[C@]4(C)[C@H]3[C@@H](O)C[C@@]21C | -27.7%
19 | CCNC(=O)[C@@H]1CCCN1C(=O)[C@H](CCCN=C(N)N)NC(=O)[C@H](CC(C)C)NC(=O)CNC(=O)[C@H](Cc1ccc(O)cc1)NC(=O)[C@H](CO)NC(=O)[C@H](Cc1c[nH]c2ccccc12)NC(=O)[C@H](Cc1cnc[nH]1)NC(=O)[C@@H]1CCC(=O)N1 ([pGlu]HWSYGLRP-NHEt) | -4.49%
20 | CC(=O)c1cc2ccccc2s1 | 6.45%

Row | SMILES | activity change, negative = cytotoxicity
21 | Fc1ccc(C(c2ccc(F)cc2)N2CCNCC2)cc1 | 5.28%
22 | CN(C)CCN(Cc1ccsc1)c1ccccn1 | -1.06%
23 | COc1ccc(OC(=O)N(CC(=O)O)Cc2ccc(OCCc3nc(-c4ccccc4)oc3C)cc2)cc1 | 0.272%
24 | CN(C)CCN1CCN(c2cccc(Cl)c2)C1=O | -0.788%
25 | Cc1oc(-c2ccccc2)nc1CCC(=O)c1ccc(CC2SC(=O)NC2=O)cc1 (stereo not given) | 28.4%
26 | COC(=O)c1cc(S(N)(=O)=O)ccc1OC | 7.39%
27 | Nc1ncnc2c1ncn2Cc1c(F)cccc1Cl | -1.11%
28 | O=C1c2ccccc2CCc2ccccc21 | 6.31%
29 | CC(C)C[C@@H]1[C@H](c2ccccc2)OC(=O)N1CCCN1CCCCCC1 | -0.963%
30 | CC(C)(C)c1ccc(C(=O)CCCCl)cc1 | -22%
31 | CC(Oc1c(Cl)cccc1Cl)C1=NCCN1 (stereo not given) | 0%
32 | CC(=O)N1CCN(c2ccc(O)cc2)CC1 | 4.8%
33 | O=C1Nc2cc(Cl)ccc2Oc2ccccc21 | 12%
34 | Cc1ccc(C(=O)C(=O)O)cc1C | -8.58%
35 | Cc1ccc2c(Cl)cc(Cl)c(O)c2n1 | 8.94%
36 | CCCCOCCOC(=O)c1cccnc1 | -5.87%
37 | CN1Cc2cc(C(=O)N3CCC(C4CCNCC4)CC3)ccc2N[C@@H](CC(=O)O)C1=O | 5.46%
38 | O=C(O)Cn1c(=O)n(Cc2ccc(Br)cc2F)c(=O)c2ccc(Cl)cc21 | 23.4%
39 | COC(=O)/C=C(/C)N | -0.159%
40 | CC(C)(C)NCC(O)COc1ccccc1OCC1CCCO1 (stereo not given) | 0.297%
